{"source": "PubChem BioAssay (Tox21)", "note": "Records with an inconclusive call do not appear. Where a call stands in place of a potency, no number is given. A number with no mark means an inactive call. The source made the active and inactive calls. The call rests on the fitted dose curve.", "data": [{"experiment": "p53 small molecule agonists, cell-based qHTS assay: qHTS cell viability counter screen (AID 1963581); further: nearly all actives have a fitted effect of over 45% in size", "conditions": "p53RE-bla HCT-116 viability, ATP luminescence, 16 h; series mostly up to 66 µM", "method_in_brief": "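In the same plates used for the p53 bla reporter, HCT-116 cells given compounds for 16 h at 37 C received CellTiter-Glo; luminescence was recorded 30 min later at room temperature.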", "values": [{"smiles": "CC1CCC(CO)CC1", "note": "(stereo unspecified)", "Potency": "inactive"}, {"smiles": "Cc1c[nH]c(=S)[nH]c1=O", "Potency": "inactive"}, {"smiles": "CC(=O)OC1C2(C)CCC(C2)C1(C)C", "note": "(stereo unspecified)", "Potency": "inactive"}, {"smiles": "COP(=O)(OC)OC(c1ccc(Cl)cc1)P(=O)(OC)OC", "note": "(stereo unspecified)", "Potency": "inactive"}, {"smiles": "CCC(Cl)CC(Cl)C(Cl)C(Cl)C(Cl)C(C)Cl", "note": "(stereo unspecified)", "activity change, negative = cytotoxicity": "-23.5% [at 13.5 µM]"}, {"smiles": "O=C(O)c1ccc(S(=O)(=O)O)cc1C(=O)O", "Potency": "inactive"}, {"smiles": "CCCCCCC[N+](CC)(CC)CCCCc1ccc(Cl)cc1", "Potency": "inactive"}, {"smiles": "O=C1CCCCCCCCCCCC(=O)OCCO1", "Potency": "inactive"}, {"smiles": "CCCCCCCCCCl", "Potency": "inactive"}, {"smiles": "CC(C)CCCCCCOC(=O)C1CCCCC1C(=O)OCCCCCCC(C)C", "note": "(stereo unspecified)", "Potency": "inactive"}, {"smiles": "SC1CCCC1", "Potency": "inactive"}, {"smiles": "N#CCCN(CCO)CCO", "Potency": "inactive"}, {"smiles": "CC(C)O.CC(C)O.CCOC(=O)/C=C(\\C)O.CCOC(=O)/C=C(\\C)O.[Ti]", "Potency": "inactive"}, {"smiles": "Cn1cc(C(=O)[C@@H]2CCc3nc[nH]c3C2)c2ccccc21", "Potency": "inactive"}, {"smiles": "CC1=C(O)C(=O)CO1", "Potency": "inactive"}, {"smiles": "Cc1ccc2ccc3cccc4ccc1c2c34", "Potency": "inactive"}, {"smiles": "O=C(OCC(COC(=O)c1cccnc1)(COC(=O)c1cccnc1)COC(=O)c1cccnc1)c1cccnc1", "Potency": "inactive"}, {"smiles": "CN1C(CSCC(F)(F)F)Nc2cc(Cl)c(S(N)(=O)=O)cc2S1(=O)=O", "note": "(stereo unspecified)", "Potency": "inactive"}, {"smiles": "CC[C@H](C)C(=O)O[C@H]1C[C@H](O)C=C2C=C[C@H](C)[C@H](CC[C@@H](O)C[C@@H](O)CC(=O)O)[C@H]21", "Potency": "inactive"}, {"smiles": "CCCC(=O)O[C@]1(C(=O)COC(=O)CC)CC[C@H]2[C@@H]3CCC4=CC(=O)CC[C@]4(C)[C@H]3[C@@H](O)C[C@@]21C", "activity change, negative = cytotoxicity": "-11% [at 13.5 µM]"}, {"smiles": "CCN1C=CN(C)C1C", "note": "(stereo unspecified)", "Potency": "inactive"}, {"smiles": "CC1CCC(=O)C1=O", "note": "(stereo unspecified)", "Potency": "inactive"}, {"smiles": "COc1ccc(CCN(C)CCCN2CCc3cc(OC)c(OC)cc3CC2=O)cc1OC", "Potency": "inactive"}, {"smiles": "CSc1ccc(C=O)cc1", "Potency": "inactive"}, {"smiles": "C=C(C)C(=O)OCCOc1ccccc1", "Potency": "inactive"}, {"smiles": "C/C=C/C=N/NC(=O)c1ccncc1", "Potency": "inactive"}, {"smiles": "Cc1cc(O)c2c(O)c3c(O)cccc3cc2c1", "Potency": "inactive"}, {"smiles": "Cc1ncc([N+](=O)[O-])n1CC(O)CCl", "note": "(stereo unspecified)", "Potency": "inactive"}, {"smiles": "Oc1cccc(Nc2ccccc2)c1", "Potency": "inactive"}, {"smiles": "NNC(=O)OCc1ccccc1", "Potency": "inactive"}, {"smiles": "C[C@@H]1C[C@H]2[C@@H]3C[C@H](F)C4=CC(=O)C=C[C@]4(C)[C@@]3(F)[C@@H](O)C[C@]2(C)[C@@]1(O)C(=O)CO", "Potency": "inactive"}]}]}
